Source: ChEMBL document CHEMBL3988442, “University of Dundee, Small-Polar-MMV Screening Library” (2021)

Key:
[1] = biological target: T1, Aspartate--tRNA(Asp/Asn) ligase (Mycobacterium tuberculosis (strain ATCC 25618 / H37Rv)) (UniProt P9WFW3); assay: Assay for Asp RNA synthetase-1 from Mycobacterium tuberculosis; type: functional; parameters: scale not given: direction of the effect not stated beside the values; settings: 30 µM; note: in the data most compounds retested in dose-response had high values
T1 sequence (whole entry): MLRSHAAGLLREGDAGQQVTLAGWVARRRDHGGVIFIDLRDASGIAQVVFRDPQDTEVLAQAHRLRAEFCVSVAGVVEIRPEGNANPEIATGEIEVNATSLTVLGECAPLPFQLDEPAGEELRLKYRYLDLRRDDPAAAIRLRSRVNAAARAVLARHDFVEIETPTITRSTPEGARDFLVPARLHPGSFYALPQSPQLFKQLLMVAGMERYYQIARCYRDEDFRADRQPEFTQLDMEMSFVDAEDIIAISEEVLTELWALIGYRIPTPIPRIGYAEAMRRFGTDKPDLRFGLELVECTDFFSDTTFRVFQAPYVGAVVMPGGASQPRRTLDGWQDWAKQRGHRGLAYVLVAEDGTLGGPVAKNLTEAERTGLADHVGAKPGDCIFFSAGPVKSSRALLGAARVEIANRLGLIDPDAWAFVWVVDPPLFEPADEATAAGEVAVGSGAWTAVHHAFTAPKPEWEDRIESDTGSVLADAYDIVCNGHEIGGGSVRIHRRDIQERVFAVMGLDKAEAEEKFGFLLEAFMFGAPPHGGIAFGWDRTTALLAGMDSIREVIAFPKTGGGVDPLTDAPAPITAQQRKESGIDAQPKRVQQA

[2] = biological target: Shiga toxin 2 (Escherichia coli O157:H7) (UniProt P09385+P09386); assay: E. coli 0.157:H7 Shiga Toxin SOP - stx2 screening assay; type: functional; parameters: scale not given: direction of the effect not stated beside the values; settings: 30 µM

Compound | Percent Effect [1] [%] | Percent Effect [2] [%]
Cc1nc(NC(=O)CN2CCc3c(nc(C(C)C)n3C)C2)sc1C | -4.32 | 5.46
CNC(=O)Nc1cc(-c2ccccc2C)nn1CCO | 10.9 | -22
Cc1cnc(C(=O)N2CCCC(n3ccnc3C)C2)cn1 (configuration not stated) | -3.23 | -18.1
Cc1ccc(CN2CCC3(CC2)CC(c2cccnc2)CO3)s1 (configuration not stated) | -2.49 | -7.07
CNC(=O)[C@H]1CCS(=O)(=O)[C@@H]2CN(Cc3ccc(OC)cc3)C[C@H]12 | -0.605 | 3.61
Cc1cccc(Cn2ccc(NS(C)(=O)=O)n2)c1 | 6.96 | -21.6
CCNC(=O)Nc1ccc2c(ccn2CC(=O)N(CC)CC)c1 | -3.17 | 30.4
Cn1c(CC2CCS(=O)(=O)C2)nnc1SCCOc1ccccc1F (configuration not stated) | 2.75 | -10.2
O=C1CCSCC(C(=O)N2CCCC2)N1 (configuration not stated) | -3.45 | -6.39
COC(C(=O)N1CCCN(Cc2cscn2)CC1)c1ccccc1 (configuration not stated) | 0.144 | 3.66
CCC(=O)Nc1nnc(CCCOc2ccccc2)s1 | -2.47 | -12
Cc1cc(C)c(CNC(=O)NCCOc2ccc3c(c2)CCC3)c(=O)[nH]1 | -2.17 | 15
O=C(NCCNC(=O)c1scnc1Cl)c1ccccc1 | 2.84 | -34.6
CCN1CCCn2c(nc(CNC(=O)c3ccsc3)cc2=O)C1 | 7.56 | 11.3
Cc1nc(C)n(CC2CCCN2CCCOc2ccc(F)cc2)n1 (configuration not stated) | -8.6 | 0.578
CN(C)c1ncccc1CNC(=O)N1CCCC1CN1CCCCC1 (configuration not stated) | -2.19 | -17.9
COc1cccc(N2CCN(CCC(=O)NC3CCCC3)CC2)c1 | 1.95 | -41.4
COc1ccc(CN2C[C@@H]3CCCO[C@@H]3[C@H](NS(C)(=O)=O)C2)cc1 | 5.42 | -24
CNC(=O)Nc1cc(-c2ccc(Br)cc2)nn1CCO | -3.53 | 7.53
CN(C)C(=O)N1C[C@H]2CN(Cc3cccc(F)c3)C(=O)[C@H]2C1 | -2.95 | -2.65
O=C(NCCNCC1CNc2ccnn2C1)c1ccc(F)cc1 (configuration not stated) | -3.94 | -25.2
Cc1ccsc1C(=O)N1C[C@@H]2CN(Cc3ccoc3)CCO[C@@H]2C1 | -1.39 | -11.7
O=C(c1ccncc1)N1CCC(O)(Cn2ccc3ccncc32)CC1 | -0.194 | -14.9
Cn1nnc2c1C(COCC1CC1)CN(C(=O)Cc1ccsc1)C2 (configuration not stated) | -2.73 | -6.94
Cc1cccc(C(=O)NCc2ccnc(N(C)C)c2)n1 | -1.33 | -8.62
COc1c(CNC2CCN(C(C)(C)C)CC2)c(C(C)C)nn1C | -0.618 | 30.9

Compound | Percent Effect [1] [%] | Percent Effect [2] [%]
c1ccc(Cn2ccnc2CN2CCOC(Cn3cccn3)C2)cc1 (configuration not stated) | -3.22 | 8.78
COCCc1ncc(CN2CCC(Oc3ccccc3C)CC2)cn1 | 1.13 | 1.32
CC(=O)c1cccc(OCCCC(=O)NCC2CCCN2C)c1 (configuration not stated) | -2.48 | -4.3
Cc1cnn(CC2CCCCN2CCC(=O)Nc2cc(C)on2)c1 (configuration not stated) | 1.03 | 5.5
Cc1csc(N2CCCN(C(=O)C3(C#N)CCCCC3)CC2)n1 | -4.79 | 27.1
O=C(Nc1cnn(CCN2CCOCC2)c1)c1ccccc1O | -0.989 | -13.8
Cc1nn(C)c(N(C)C)c1CNCc1ccc(OCC(N)=O)cc1 | -6.72 | -11.7
Cc1cc(C(=O)N2CCCC2Cn2nc(C)cc2C)on1 (configuration not stated) | 0.681 | 20
CN(C)CC1CSCCCN1C(=O)Nc1ccc(C(C)(C)C)cc1 (configuration not stated) | 0.656 | 11.6
CCc1nc(C2CCCN2C(=O)CCn2cncn2)no1 (configuration not stated) | 3.36 | 5.08
Cc1cc(C)n(C2CCCN(C(=O)c3cccc4[nH]ncc34)C2)n1 (configuration not stated) | 7.59 | -6.75
Cc1c(F)cc(C(=O)O)cc1S(=O)(=O)Nc1ccc2c(c1)OCCO2 | 2.32 | 10.9
Cc1nc2cc(C(=O)N3CCCC(n4cncn4)C3)ccc2n1C (configuration not stated) | -8.92 | -28.5
O=C(CCCNC(=O)C1CC1)Nc1cnn(-c2ccccc2Cl)c1 | -4.78 | -29.3
COCC1CN(Cc2ccc(C)o2)Cc2ncn(CC3CC3)c21 (configuration not stated) | -3.92 | -13.7
CCc1nc(CN2CCN(C(=O)c3cnccn3)CC2)cs1 | -2.04 | -21.2
O=C(c1cn(-c2cc(N3CCSCC3)ncn2)cn1)N1CCSCC1 | -8.02 | 1.44
O=C1NCCN(CC2CC2)C12CCN(Cc1ccco1)CC2 | 24.3 | -8.3
CCOc1ncccc1C(=O)NCCN(CC)C1CC1 | 0.335 | 9.33
CNc1cc(CCNC(=O)c2cccnc2)nc(-c2ccncc2)n1 | -1.03 | 2.08
Cc1ncnc2c1CCN(c1cc(C(F)(F)F)ncn1)CC2 | 3.84 | 6.49
Cc1ccc(C)c(C(NC(=O)C(C)(C)C)c2cccnc2)c1 (configuration not stated) | -1.21 | 1.8
O=S1(=O)c2ccccc2C2(CCN(Cc3ccccc3)C2)N1CC1CC1 (configuration not stated) | -4.07 | 12.3
Cc1nccn1C1CCCN(C(=O)COCC(F)(F)F)C1 (configuration not stated) | -1.01 | -10.2
Cc1ccc(CNC(CN2CCN(C)CC2)c2ccccc2)cc1 (configuration not stated) | 3.88 | -2.09
